# GoLoco inh red: qHTS Assay for Inhibitors of RGS12 GoLoco Motif Activity (Red Fluorophore); Potency, µM (series often up to 61.6 µM), for inactives: at the top dose activity, negative = inhibition, usual class: inhibitors; Gai1:RGS12 GoLoco peptide FP, rhodamine, 10 min; AID 880, 2007; hit rate 0.44% among 230,000; Guanine nucleotide-binding protein G(i) subunit alpha-1 (Homo sapiens), P63096; active = well fitted inhibition curve with a large enough effect, not every such curve was filed as active; inactive = no such curve, though single readings can be large or run the other way; note: potency is the fitted concentration of half-maximal effect; % is set by controls: 0 for no effect and ±100 for the full control effect; nearly all actives have a fitted effect of over 30% in size
# Target sequence (P63096 whole entry, looked up): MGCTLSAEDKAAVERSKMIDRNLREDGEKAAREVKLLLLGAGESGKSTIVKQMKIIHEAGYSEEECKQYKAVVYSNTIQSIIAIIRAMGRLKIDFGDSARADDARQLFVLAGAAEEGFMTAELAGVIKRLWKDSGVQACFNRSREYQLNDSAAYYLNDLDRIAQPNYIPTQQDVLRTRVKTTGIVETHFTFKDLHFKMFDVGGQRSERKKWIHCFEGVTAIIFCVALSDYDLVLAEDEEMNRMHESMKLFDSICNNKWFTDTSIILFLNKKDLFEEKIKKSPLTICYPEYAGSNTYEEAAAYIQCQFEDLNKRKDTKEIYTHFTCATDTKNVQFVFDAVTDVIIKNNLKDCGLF
# VDR inh: Inhibitors of the vitamin D receptor (VDR): qHTS; Vitamin D3 receptor (Homo sapiens), P11473; VDR-SRC2-3 peptide fluorescence polarization, 2 h; hit rate 0.93% among 400,000; Potency, µM, inactives show max response, negative = inhibition, hits mostly inhibitors; note: potency is the fitted concentration of half-maximal effect; % is set by controls: 0 for no effect and ±100 for the full control effect
# Target sequence (P11473 whole entry, looked up): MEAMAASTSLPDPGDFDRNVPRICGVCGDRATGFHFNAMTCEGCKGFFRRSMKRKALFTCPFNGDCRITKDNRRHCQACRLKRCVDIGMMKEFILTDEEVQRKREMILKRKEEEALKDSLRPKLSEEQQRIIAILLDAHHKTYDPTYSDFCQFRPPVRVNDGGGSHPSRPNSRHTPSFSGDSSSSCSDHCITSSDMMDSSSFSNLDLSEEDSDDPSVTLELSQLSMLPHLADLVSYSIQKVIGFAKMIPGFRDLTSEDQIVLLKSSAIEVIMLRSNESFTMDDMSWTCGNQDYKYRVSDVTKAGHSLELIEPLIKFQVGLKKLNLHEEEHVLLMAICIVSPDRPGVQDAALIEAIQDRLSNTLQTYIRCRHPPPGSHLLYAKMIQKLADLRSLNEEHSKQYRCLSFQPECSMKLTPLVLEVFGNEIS
#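 Fluorescence polarization assay of small-molecule disruption of VDR binding to coregulator peptide SRC2-3. Compounds and controls pin-transferred, then read after 2 h incubation at ambient room temperature.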
# KDM4E inh: qHTS Assay for Inhibitors of Human Jumonji Domain Containing 2E (JMJD2E); JMJD2E catalytic domain, FDH-coupled NADH fluorescence (FDH is formaldehyde dehydrogenase); Potency, µM (top dose mostly 57.1 µM), inactives show at the highest dose activity change, negative = inhibition, most hits filed as inhibitors; hit rate 1.6% among 230,000; active = well fitted inhibition curve with a large enough effect, not every such curve was filed as active; inconclusive = small, poorly fitted or top-dose-only effect, or another doubt; inactive = no such curve, though single readings can be large or run the other way;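 note: potency is the fitted concentration of half-maximal effect; 0% = wells with enzyme and -100% = buffer wells without enzyme; nearly all actives have a fitted effect of over 50% in size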
# HTT ATP protect: qHTS Multiplex Assay to Identify Dual Action Probes in a Cell Model of Huntington: Cytoprotection (ATP); AID 1471, 2008; PC12 HTT-Q103 induced, cytoprotection, ATP luminescence, 40 h; hit rate 0.14% among 230,000; Potency, µM (top dose mostly 56.4 µM), without a hit: cytoprotection (ATP increase), usual class: activators; note: potency is the fitted concentration of half-maximal effect; % of control where 0% means no effect; nearly all actives have a fitted effect of over 45% in size
#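 Compounds added alongside 100 nM tebufenozide, which induces toxic Q103 huntingtin exon 1-GFP in stable PC12 cells; surviving cells quantified by luminescent ATP measurement. Medium: phenol red-free DMEM, 5% equine and 5% calf serum.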
# FBPA coupling cs: qHTS Assay for Inhibitors of Fructose-1,6-bisphosphate Aldolase from Giardia Lamblia: Coupling assay counterscreen; coupling enzyme system counterscreen, AmpLite Red fluorescence; activity change, negative = inhibition, % at 58.2 µM, hits read low; hit rate 0.67% among 290,000; in the data active = activity change below about -30%; note: % is set by controls: 0 for no effect and ±100 for the full control effect
#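 Activity here indicates interference with the coupling reaction, not aldolase inhibition. Compounds at 57.5 uM final met coupling enzymes for 10 min at RT; substrate and AmpLite Red detection followed, with a 525/598 nm fluorescence read after 20 min.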
# HttQ103 aggreg: qHTS Multiplex Assay to Identify Dual Action Probes in a Cell Model of Huntington: Aggregate Formation (GFP); PC12 HttQ103-GFP aggregates, Acumen cytometry, 40 h; Potency, µM (doses to about 46.1 µM), for the others: top-dose activity change, negative = inhibition, hits mostly inhibitors; hit rate 1.1% among 220,000; AID 1688, 2009; note: potency is the fitted concentration of half-maximal effect; % is set by controls: 0 for no effect and ±100 for the full control effect; nearly all actives have a fitted effect of over 60% in size
#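 Steps: seed 1500 PC12 HTTQ103-GFP cells/well; add tebufenozide, 100 nM final; add compound titration; add ATPLite reagent; quantify GFP aggregates by laser scanning cytometry.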
# VDR confirm: qHTS for Inhibitors of the vitamin D receptor (VDR): Hit Validation in Primary Screen. AID 602199, 2012. hit rate 89% among 840. Potency, µM, usual class: inhibitors. shares compounds with VDR inh. VDR-coactivator inhibition assay, qHTS confirmation; note: potency is the fitted concentration of half-maximal effect
# VDR FP: qHTS for Inhibitors of the vitamin D receptor (VDR): Hit Validation using a Fluorescein Assay; shares compounds with VDR inh; VDR-coactivator binding, fluorescein fluorescence polarization; Potency, µM (doses to about 57.1 µM), for inactives: at the highest dose activity change, negative = inhibition, usual class: inhibitors; hit rate 48% among 840; note: potency is the fitted concentration of half-maximal effect
# VDR bla: qHTS for Inhibitors of the vitamin D receptor (VDR): Hit Validation using a Beta-Lactamase Assay; shares compounds with VDR inh; VDR beta-lactamase reporter cells, FRET ratio; cells co-treated with VDR agonist LG190178; Potency, µM (top dose mostly 46.1 µM), for inactives: top-dose activity change, negative = inhibition, actives largely listed as inhibitors; hit rate 23% among 840; AID 602202, 2012; note: potency is the fitted concentration of half-maximal effect; % is set by controls: 0 for no effect and ±100 for the full control effect
# VDR cytotox: qHTS for Inhibitors of the vitamin D receptor (VDR): Hit Validation using a Cytotoxicity Assay | shares compounds with VDR inh | cytotoxicity counter-screen, cell viability, qHTS | Potency, µM (top dose mostly 48.3 µM), for inactives: top-dose activity change, negative = cytotoxicity, most hits filed as cytotoxic | hit rate 18% among 840 | AID 602204, 2012;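 note: potency is the fitted concentration of half-maximal effect; plate controls were DMSO for no effect and high-concentration cycloheximide for full effect; nearly all actives have a fitted effect of over 75% in size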
# Numbers without * were called inactive; ? = inconclusive; . = no result given; [ ] = remark or other dose. This is a sample that favours compounds with a hit; in the whole collection about 2.3% have one here. Unless noted, calls come from the whole dose curve; as a rule, active = well fitted curve in the direction sought with a large enough effect; inconclusive = small, poorly fitted or top-dose-only effect, or another doubt; inactive = no such curve, though single readings can be large; an effect the other way counts as inactive or inconclusive.
SMILES,GoLoco inh red,VDR inh,KDM4E inh,HTT ATP protect,FBPA coupling cs,HttQ103 aggreg,VDR confirm,VDR FP,VDR bla,VDR cytotox
c1cncc(-c2ccc3ncnc(NCCN4CCOCC4)c3c2)c1,-7%,6%,.,-84%,2,.,.,.,.,.
CC1(C)CC(=O)C(C(c2ccncc2)C2C(=O)CC(C)(C)CC2=O)C(=O)C1,-3%,10%,-15%,-11%,1,16%,.,.,.,.
Cc1cc(C(=O)CSc2nnc(-c3ccco3)o2)c(C)n1Cc1ccco1,8%,17%,-3%,-13%[10 µM],-4,2%,.,.,.,.
c1ccc(-c2nnc3sc(-c4csc5c4CCCC5)nn23)cc1,3%,?,-6%,-18%[10 µM],-1,?,14*,10µM*,?,?
CC(C)Cn1c(N)c(C(=O)COC(=O)c2ccc3c(c2)OCCO3)c(=O)n(C)c1=O,-32%,17%,-6%,-12%,1,?,.,.,.,.
O=C(/C=C/c1cccnc1)/C=C/c1cccnc1,-27%,13µM*,?,-8%[10 µM],-1,11%[9.22 µM],2.7*,-14%,5.8µM*,15µM*
Cc1nn(CC(=O)NCc2cccc(F)c2)c(=O)c2c(C)n(-c3ccc(Cl)cc3)nc12,.,-3%,.,.,.,.,.,.,.,.
CCS(=O)(=O)c1ncc(Cl)c(C(=O)Nc2ccc(S(=O)(=O)N3CCCC(C)C3)cc2)n1 (stereo unspecified),.,?,.,.,-3,.,5*,2.8µM*,10µM*,9.5µM*
COc1ccccc1NS(=O)(=O)c1cc(NC(=O)c2cccs2)ccc1N1CCCC1,-8%,22µM*,?,-3%[10 µM],0,?,6*,?,10%,0%
COc1ccc(-c2nc(C#N)c(N3CCc4ccccc4C3)o2)cc1OC,4%,9%,?,-37%,.,-26%,.,.,.,.
O=C(O)c1cc(/C=C/C(=O)c2cc(F)ccc2O)c2c(c1)COCO2,7%,25µM*,-30%,16%[10 µM],1,4%[9.22 µM],6.7*,?,27%,?
Cc1ccc(CC(=O)NNC(=O)c2ccncc2)cc1C,.,79µM*,.,.,.,.,27*,28µM*,21%,3%
O=C(O)c1ccc(N/N=C/c2cn(Cc3ccc(F)cc3)c3ccccc23)cc1,6%,?,?,-15%[10 µM],-1,0%[9.22 µM],.,.,.,.
O=[N+]([O-])c1c(Nc2ccccn2)cc(Cl)c2nonc12,-38%,?,1µM*,-15%[10 µM],-57*,13%[9.22 µM],3.4*,?,3.7µM*,5.8µM*
CCn1nc(C)cc1-c1nnc(Sc2ncc([N+](=O)[O-])s2)n1C,.,7.9µM*,.,.,-2,.,4.7*,3.5µM*,3.7µM*,?
O=C1/C(=C/c2ccccn2)COc2ccccc21,-15%,?,6%,-15%,-4,15%,13*,22µM*,?,-19%
CCOC(=O)/C(C#N)=C1\C(=O)N(Cc2ccccc2)c2ccccc21,-6%,28µM*,2%,14%[10 µM],-26,2%[9.22 µM],6.7*,?,9%,11%
CCN(CC)c1ccc(N)cc1,167%,-6%,.,-53%,.,.,.,.,.,.
CCN(CC)c1ccc(C=Nc2ccc(N(C)C)cc2)c(O)c1,122%,?,-1%,-11%,-27,?,4*,303%,-28%,-9%
C[C@]12CCC3c4ccc(O)cc4CCC3C1CCC2OC(=O)CCC1CCCC1 (stereo partly specified),5%,3%,-1%,.,-5,.,.,.,.,.
COCCCNC(=O)c1ccc2c3c(onc13)-c1ccccc1C2=O,20µM*,35µM*,?,-45%[10 µM],-32*,-28%[9.22 µM],3.8*,?,?,?
CS(=O)(=O)c1ccc(Cl)c(NC(=O)CSc2nc3ccccc3c(=O)n2Cc2ccco2)c1,.,-1%,.,.,.,.,.,.,.,.
CS(=O)(=O)c1ccccc1C(=O)Nc1ccc(-c2nc3ccccc3[nH]2)cc1,.,-3%,.,.,-1,.,.,.,.,.
COc1cccc(CNC(=O)CCC2CCCN(C(=O)c3cccnc3SC)C2)c1 (stereo unspecified),.,17%,.,.,.,.,.,.,.,.
COC(=O)CCC(=O)OC1(C)C(=O)C2=CN(Cc3ccccc3)C(c3ccc(OC)cc3)=CC2=C(Br)C1=O (stereo unspecified),13%[14.2 µM],?,-5%[11.4 µM],-17%[10 µM],-4,.,.,.,.,.
SMILES,GoLoco inh red,VDR inh,KDM4E inh,HTT ATP protect,FBPA coupling cs,HttQ103 aggreg,VDR confirm,VDR FP,VDR bla,VDR cytotox
Cc1ccccc1/C=C/C(=O)c1ccc([N+](=O)[O-])o1,.,7.9µM*,.,.,.,.,6*,3.2µM*,8.2µM*,21µM*
COc1cc(/C=C2\C(=O)ON=C2c2ccc(Cl)cc2)ccc1O,.,?,.,.,.,.,7.1*,?,?,-11%
COc1ccc(Cl)cc1NS(=O)(=O)c1c(C)[nH]c(C)c1C(=O)N1CCCCC1,.,-6%,.,.,0,.,.,.,.,.
CC(C)N(CCC(=O)c1ccc2ccccc2c1)Cc1ccccc1,6%,5µM*,35µM*,-53%,16,.,15*,7.1µM*,?,?
Fc1ccc(N=C2NN=C(c3cc(F)ccc3F)CS2)cc1,20%,32µM*,?,38%[1.9 µM],0,?,?,?,4%,?
CCN(C(=O)COC(=O)C1CCN(S(=O)(=O)c2cccs2)CC1)c1ccccc1,3%,-4%,14%,-5%[10 µM],6,22%,.,.,.,.
CC(C)NC(=O)c1sc2nc3c(c(-c4cccs4)c2c1N)CN(C)CC3,5%,-13%,-30%,-3%,1,14%,.,.,.,.
CCOc1ccc2[nH]c3c(N4CCc5ccccc5C4)ncnc3c2c1,3%,-8%,?,-22%[10 µM],-2,4%[9.22 µM],.,.,.,.

# Assay outcomes (PubChem BioAssay)
